Source: PubChem BioAssay AID463218 (Sanford-Burnham Center for Chemical Genomics, 2010)
Hit rate of the full screen: of about 4,400 compounds, about 3,700 (84%) were called active.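 Rule for the calls: active = inhibition above about 39% in either of two replicate wells at 20 µM (limit read from the data); inactive = the rest.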 So high a share suggests a set chosen from earlier hits. The list is a sample of the results.

Assay: tim23-1 mutant yeast growth inhibitors, confirmation, luminescence, single concentration (AID 463218);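 note: temperature-sensitive tim23-1 mutant grown at 25 °C; 0% = DMSO wells with yeast and 100% = medium wells without yeast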
Conditions: S. cerevisiae tim23-1 growth, BacTiter-Glo luminescence, 24 h; at 20 µM; stronger effect = higher value

inhibition, inactive:
O=C(N/N=C\c1cc(Br)c(Br)o1)C1COc2ccccc2O1 (configuration not stated) 31%, FC(F)(F)c1cccc(Nc2ncnc3ccccc23)c1 29%, Cc1cccc(-c2nc(Nc3ccc(O)cc3)c3ccccc3n2)c1 -19.6%, CC1(C)C=Cc2c(ccc3c2OC[C@@H](c2ccc(O)cc2O)C3)O1 29.5%, Cc1cccc(Nc2nc(-c3ccccc3)cs2)n1 23.9%

inhibition, active:
COc1ccc(C(=O)NCC(=O)N/N=C/c2ccc([N+](=O)[O-])o2)cc1OC 75.6%, COc1ccc(/C=C2/C(=O)N(c3ccccc3)N=C2C)c(OC)c1 49.5%, O=C(CSc1cccc2cccnc12)N/N=C/c1cccnc1 62%, CCc1ccc2c(c1)C1(NN=C(c3ccccc3)S1)C(=O)N2 (configuration not stated) 53.2%, O=C(Nc1nc(-c2ccco2)c(-c2ccco2)s1)c1ccco1 77.3%, O=C(c1cc(-c2cccc(O)c2)on1)N1CCc2ccccc2C1 48.2%, Cc1cccc(C)c1N1C(=O)CN(Cc2ccccc2)C1=S 44.8%, Cc1cccc(NC(=S)Nc2ccc(Cl)c(Cl)c2)c1 63.8%, O=C(N[C@H]1C/C=C\C(c2cccc(F)c2)N(Cc2ccccc2)C(=O)C1)OCC1c2ccccc2-c2ccccc21 (some centres not stated) 40%, N/C(Cc1ccc([N+](=O)[O-])cc1)=N\OC(=O)COc1ccc2ccccc2c1 72.3%, Cc1cc(C(=O)N/N=C\C(Br)=C\c2ccccc2)c(C)o1 50.8%, Cn1c(=O)c(C(=O)Nc2ncccn2)c(O)c2ccccc21 53.4%, O=C1c2cccc3c([N+](=O)[O-])ccc(c23)C(=O)N1CC1CCCO1 (configuration not stated) 86.2%, CCOc1ccc(NC(=O)CCC(=O)N/N=C/c2ccc([N+](=O)[O-])s2)cc1 76.9%, O=C(NC(Nc1nc2ccc([N+](=O)[O-])cc2s1)(C(F)(F)F)C(F)(F)F)c1ccccc1 87.3%, CC(=NCc1ccco1)C1=C(O)c2ccccc2C1=O 50.4%, Fc1ccccc1-c1cc2cc3c(cc2cn1)OCO3 59%, Nc1ccccc1SC(C[N+](=O)[O-])c1ccccc1 (configuration not stated) 89.4%, O=C1NC(Nc2nc3ccccc3s2)(C(F)(F)F)C(=O)N1C1CCCCC1 (configuration not stated) 63.5%, CC(=NCc1ccc2c(c1)OCO2)C1=C(O)c2ccccc2C1=O 67.6%, O=[N+]([O-])c1ccccc1S(=O)(=O)Nc1cccc2cccnc12 59.1%, O=C(Nc1ccccc1)c1nnsc1S(=O)(=O)c1ccc(Cl)cc1 93%, Cc1cccc(C)c1NC(=O)C(Cl)C(=O)c1ccccc1 (configuration not stated) 68.8%, Cc1ccc(Nc2nc(-c3ccc(O)cc3O)cs2)nc1 70.4%, CC(=O)Oc1ccc(N(C(C)=O)S(=O)(=O)c2ccc3ccccc3c2)cc1Br 52.9%, Cc1cc(Nc2ccccc2)n(C(=O)c2ccc(N)cc2)n1 55.7%, COc1cc(NC(=O)c2cccs2)ccc1NC(=O)c1ccccc1Cl 42.2%, COc1cc(Br)cc(/C=N/c2ncn[nH]2)c1O 85.5%, Cc1oc2c(c1C(=O)N1CCOCC1)C(=O)c1ccccc1C2=O 59.5%, Cc1ccc2cc3cc(C(=O)N4CCCCCC4)oc3nc2c1 56%, Cc1nn(-c2ccccc2)c(Cl)c1/C=C/C(=O)c1ccc(O)cc1 43.2%, Cc1cccc(Oc2c([N+](=O)[O-])c(=O)n(C)c3ccccc23)c1 59.6%
